Screening results (PubChem)
NCOA3 inh: inhibitors of human steroid receptor coactivator 3 (SRC3); Q9Y6Q9; HEK293 GAL4-SRC3 luciferase reporter, luminescence; inhibition, % at 3.6 µM; 360,000 tested, 0.17% active; AID 588352;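 active = inhibition above a per-campaign cutoff, the mean of all compounds plus 3 SD, cut at about 60% in these data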;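 also: 0% = DMSO-treated cells and 100% = gossypol-treated cells at 36 µM; higher means less SRC3-driven luciferase light from the GAL4 reporter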
Gli-Sufu block: antagonists of Gli-Sufu signaling. 340,000 tested, 0.74% active. Sufu-KO-LIGHT fibroblasts, Gli luciferase reporter luminescence. inhibition, % at 5 µM;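 active = inhibition above about 55%, limit read from the data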;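 also: 0% = DMSO-treated cells and 100% = wells with medium but no cells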
NR5A2 inv ag: inverse agonists of human LRH-1 (NR5A2). 360,000 tested, 0.13% active. inhibition, % at 3.6 µM. O00482. AID 602396. HEK293T StAR-luciferase reporter, LRH-1 transfected, 24 h;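 active = inhibition above the mean inhibition of all tested compounds plus 3 SD, cut at about 73% in these data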;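 also: 0% = DMSO wells and 100% = reporter-only cells lacking LRH-1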
NCOA2 inhibitor: inhibits human steroid receptor coactivator 2; Q15596; HEK293 GAL4-SRC2 luciferase reporter, luminescence; inhibition, % at 9 µM; 370,000 tested, 0.17% active; AID 651957;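 active = inhibition above the mean inhibition of all tested compounds plus 3 SD, set per campaign, cut at about 52% in these data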;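 also: 0% = DMSO treated cells and 100% = cells given Gossypol at 36 µM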
NR2F2 inh: inhibitors of human COUP-TFII (NR2F2); AID 686940; 370,000 tested, 0.7% active; P24468; HEK293T NGFI-A luciferase reporter, luminescence; inhibition, % at 8.6 µM;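 active = inhibition above a per-plate cutoff, mean inhibition of test wells between control levels plus 3 SD, cut at about 38% in these data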;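 also: cells cotransfected with COUP-TFII expression vector driving the NGFI-A reporter; 0% = median of COUP-TF2 test wells and 100% = reporter-only cells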
Target sequence (P24468 whole entry, looked up): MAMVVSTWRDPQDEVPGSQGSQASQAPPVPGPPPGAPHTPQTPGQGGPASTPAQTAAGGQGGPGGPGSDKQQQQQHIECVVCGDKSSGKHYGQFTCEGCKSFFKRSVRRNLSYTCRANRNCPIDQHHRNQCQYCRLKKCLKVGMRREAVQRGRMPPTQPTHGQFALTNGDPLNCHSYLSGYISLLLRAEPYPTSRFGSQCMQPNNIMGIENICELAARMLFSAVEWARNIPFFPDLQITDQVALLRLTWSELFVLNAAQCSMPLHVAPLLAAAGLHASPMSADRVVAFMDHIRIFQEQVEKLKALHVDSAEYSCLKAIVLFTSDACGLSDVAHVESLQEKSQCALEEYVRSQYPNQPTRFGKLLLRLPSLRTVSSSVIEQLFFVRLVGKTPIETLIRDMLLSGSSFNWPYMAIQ
NCOA1 inh: inhibits human SRC1 coactivator. HEK293 GAL4-SRC1 luciferase reporter, luminescence. inhibition, % at 3.6 µM. 360,000 tested, 0.12% active. AID 588354;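 active = inhibition above the campaign mean plus 3 SD, with each screening campaign given its own cutoff, cut at about 60% in these data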;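 also: 0% = DMSO treated cells and 100% = gossypol at 36 µM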
Gal4-VP16 ctr: VP16 inhibition counter-screen for COUP-TFII; inhibition, % at 8.5 µM; shares compounds with NR2F2 inh; 2,500 tested, 25% active; AID 687007; HEK293 Gal4-VP16 luciferase reporter, luminescence; in the data active = inhibition above about 13%
COUP-TFII conf: confirmation of human COUP-TFII (NR2F2) inhibitors. shares compounds with NR2F2 inh. inhibition, % at 8.5 µM. HEK293 NGFI-A luciferase reporter, luminescence. 2,500 tested, 45% active;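 active = mean inhibition over three repeats above a set limit taken from the earlier primary screen, cut at about 38% in these data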;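 also: 100% = cells given the luciferase reporter alone without the COUP-TF2 vector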
An asterisk follows results filed as active; . = no result given. An excerpt weighted towards active compounds, which were near 1.3% of everything screened.

SMILES | NCOA3 inh | Gli-Sufu block | NR5A2 inv ag | NCOA2 inhibitor | NR2F2 inh | NCOA1 inh | Gal4-VP16 ctr | COUP-TFII conf
COc1ccccc1NC(=O)C(C)OC(=O)c1cc2ccccc2[nH]1 (centres undefined) | 0.0 | -0.3 | 30.4 | 39.1 | 38.5* | 6.8 | 1.0 | 42.1*
COc1ccccc1NS(=O)(=O)c1ccc(C)c(NC(=O)c2ccc(S(=O)(=O)N3CCCCCC3)cc2)c1 | 26.1 | 36.8 | -19.8 | 14.4 | 41.2* | 12.6 | 2.1 | 29.5
O=S(=O)(c1ccc(Cl)s1)N1CCC(c2nc3ccccc3o2)CC1 | . | . | . | 21.7 | -1.2 | . | . | .
COC(=O)CN1CCN(C(=O)c2csc3ccccc23)CC1 | . | . | . | -6.6 | 14.4 | . | . | .
C[n+]1c2n(c3ccccc31)N=C(c1ccc(Br)cc1)CS2 | 44.4 | 67.8* | 10.8 | -8.6 | 48.5* | 25.4 | 19.8* | 50.9*
Cc1c(C(=O)NCc2ccc(Cl)c(Cl)c2)sc(=O)n1Cc1ccc(S(C)(=O)=O)cc1 | -3.7 | . | 12.9 | 13.2 | 85.3* | 5.5 | -8.0 | 3.9
NCCc1nnc(SCc2c(Cl)cccc2Cl)o1 | 17.3 | 2.3 | -12.2 | -26.2 | 4.1 | -4.6 | . | .
CN1/C(=C\C(=O)COC(=O)c2ccc(O)cc2)C(C)(C)c2ccccc21 | 9.2 | 10.4 | 7.5 | -9.7 | 20.4 | -9.0 | . | .
CC1CN(c2ccnc3cc(Cl)ccc23)CCN1C(=O)c1ccc(Cl)cc1 (centres undefined) | . | . | . | . | 49.6* | . | 4.0 | 16.4
Clc1ccc(C2Nc3cccc4cccc(c34)N2)c(Cl)c1 | 10.4 | -34.0 | -2.8 | 8.7 | 8.4 | 2.8 | . | .
C=CC[C@H]1c2ccccc2[C@H]2N3N=Cc4ccccc4[C@H]3[C@H](CCCC)C(=O)N2N1C(=O)c1ccccc1 | . | . | . | -1.5 | 16.4 | . | . | .
Cc1onc(-c2ccccc2)c1C(=O)N1CCN(c2ccccc2)CC1 | 11.6 | 2.3 | 8.6 | 12.2 | -6.1 | 2.8 | . | .
CCOc1ccc(CCNC(=O)c2cc3sccc3n2CC)cc1OCC | 10.5 | 3.2 | 28.8 | 23.5 | 49.6* | 13.1 | -0.1 | 29.3
COc1ccc(NC(=O)Cn2c(C)cc(=O)c3ccccc32)cc1 | 20.9 | 45.6 | 42.1 | 16.3 | 54.7* | 3.2 | 0.0 | 25.9
CC(C(=O)NCCS(=O)(=O)c1ccc(Cl)cc1)S(=O)(=O)c1ccccc1 (centres undefined) | 8.5 | -1.6 | -11.0 | 9.9 | 9.7 | -36.8 | . | .
Cc1ccc(NC(=O)Cc2n[nH]c(=O)c3ccccc23)cc1S(=O)(=O)N1CCCCCC1 | -7.0 | 40.5 | -5.7 | 23.3 | 37.9* | -3.3 | -1.6 | 16.6
COc1cc(C=Nn2c(-c3ccc(F)cc3)n[nH]c2=S)ccc1OCc1ccccc1 | . | . | . | 19.6 | 14.0 | . | . | .
c1ccc(OC2CCN(c3ncnc4sccc34)CC2)cc1 | . | . | . | . | 64.3* | . | -8.2 | 49.1*
O=[N+]([O-])c1ccc(N2CCCCC2)s1 | 2.2 | -4.3 | 12.7 | -29.5 | -14.2 | -10.4 | . | .
O=[N+]([O-])c1ccc(Sc2cccc3cccnc23)cc1 | -25.2 | -30.5 | -2.4 | -21.3 | -26.5 | -15.7 | . | .
O=C(NCCc1c[nH]c2ccccc12)OCc1cn(-c2cccc(C(F)(F)F)c2)nn1 | . | . | . | -3.3 | -1.2 | . | . | .
COc1ccc(/C=C/C(=O)Nc2ccccc2C)cc1S(=O)(=O)N1CCOCC1 | -0.1 | -12.5 | -35.5 | -13.2 | 47.9* | -14.4 | -80.0 | -20.3
COc1ccc(Cc2noc(CN3CCN(c4ccc(Cl)cn4)CC3)n2)cc1OC | 38.9 | 1.8 | 11.2 | 19.1 | 41.3* | 27.2 | -7.0 | 13.1
O=C(CCCN1C(=O)/C(=C/c2cccs2)SC1=S)NNC(=O)c1ccncc1 | 10.2 | 1.7 | 17.9 | 12.8 | -18.5 | 1.9 | . | .
CC(=O)N[C@@H]1C[C@@H]2O[C@H](CO)CC[C@@H]2O[C@@H]1CCc1ccc(C#CC2(O)CCCC2)cc1 | . | . | . | -18.9 | -5.1 | . | . | .
SMILES | NCOA3 inh | Gli-Sufu block | NR5A2 inv ag | NCOA2 inhibitor | NR2F2 inh | NCOA1 inh | Gal4-VP16 ctr | COUP-TFII conf
CC(=O)c1cn(CC(=O)Nc2ccccc2C)c2ccccc12 | 6.8 | 1.2 | 40.2 | 29.5 | 37.7* | -4.8 | -4.6 | 25.1
COc1cc(/C=C2\CCC/C(=C\c3ccc(O)c(OC)c3)C2=O)ccc1O | 3.0 | 51.8 | -26.3 | 12.6 | 11.6 | -2.2 | . | .
CN1CCN(c2ccc([N+](=O)[O-])cc2C(=O)c2ccc(Br)cc2)CC1 | 29.8 | 6.8 | 12.2 | -8.1 | 18.2 | -3.5 | . | .
O=C(COc1ccc2c3c(c(=O)oc2c1)CCCC3)NCCN1CCOCC1 | 2.4 | -5.1 | 42.9 | . | . | 1.4 | . | .
CCC(=O)N(C1=C(NC)C(=O)c2ccccc2C1=O)C(C)C | 10.9 | -3.9 | 22.3 | 13.0 | 7.8 | -12.9 | . | .
CC(=O)Oc1ccccc1C(=O)C=Cc1cccc([N+](=O)[O-])c1 | 6.3 | 0.8 | 27.2 | -17.2 | 46.8* | -7.1 | -9.9 | -2.9
O=NN(CCc1ccncc1)c1ccc(OCc2ccccc2)cc1 | 25.6 | 48.4 | 57.6 | 26.8 | 50.8* | 2.3 | -2.9 | 44.9*
O=C(N1CCOCC1)N1CC[C@H]2[C@H](CCCN2Cc2cc(F)cc(F)c2)C1 | . | . | . | -9.7 | -0.5 | . | . | .
CCC(=O)Nc1cc2nn(-c3ccc(OC)cc3)nc2cc1C | -104.8 | -52.6 | -77.2 | -65.3 | -52.1 | -103.4 | . | .
O=C(Nc1ccc(Cl)c(Cl)c1)c1cccc(S(=O)(=O)NCc2cccnc2)c1 | 22.8 | 16.0 | 29.5 | 15.6 | 52.7* | 24.9 | -0.3 | 29.8
CN(c1ccccc1)S(=O)(=O)c1ccc(Cl)c(C(=O)Nc2ccncc2)c1 | 25.4 | 21.1 | 15.0 | 36.2 | 40.5* | 17.5 | 1.4 | 1.5
Cc1ccccc1CN1CCCCC(NC(=O)c2ccc(-c3ccccc3)cc2)C1=O (centres undefined) | . | . | . | 16.2 | 57.0* | . | -15.3 | 40.7*
CC(=O)c1cn(CC(=O)Nc2ccc(C)cc2C)c2ccccc12 | 33.3 | 43.6 | 52.0 | 25.1 | 50.3* | 22.0 | 13.8* | 53.8*
CC1CC(C)C(=O)C(C(CC2CC(=O)NC(=O)C2)OC(=O)CC(=O)c2ccccc2)C1 (centres undefined) | 85.2* | 42.2 | 97.6* | 54.1* | 71.2* | 80.0* | -18.9 | 49.9*
COc1cccc(CNC(=O)c2cc3c(C)nc4ccccc4c3o2)c1 | -18.8 | 7.5 | 21.8 | 22.0 | 37.9* | 2.3 | 3.0 | 16.2
COc1ccc(-c2cc(-c3nnc(SCC(=O)Nc4ccccc4-c4ccccc4)n3N)[nH]n2)cc1 | . | . | . | -27.7 | 7.9 | . | . | .
CCN(CC)S(=O)(=O)c1ccc(Cl)c(NC(=S)NC(=O)C2CCCC2)c1 | -1.0 | 15.1 | 9.9 | 21.4 | 44.2* | 4.9 | 2.5 | 20.8
